Assay results as given in PubChem BioAssay AID1159580 (chemical genetic matrix, 2015).
About 2,000 (36%) of roughly 5,500 compounds were called active. Inconclusive results (about 18%) are left out. No stated cut-off is given here; in the data, active means normalized growth mostly below about 0.91 (no sharp cut-off); inconclusive means no clear call, values can overlap the other calls; inactive means mostly above about 0.92. The list shows a part of the results.

Experiment: chemical genetic growth profiling, strain panel (AID 1159580);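 further: tested at 20 µM; growth read once vehicle control cultures reached saturation at 30 °C; 1 = growth at the plate median or of vehicle wells; lower values mean less growth of the strain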
Settings: S. cerevisiae deletion strains, growth OD

Measured: normalized growth

CC(=O)O[C@H]1C(=O)[C@@]2(C)C([C@H](OC(=O)c3ccccc3)[C@]3(O)C[C@H](O)C(C)=C1C3(C)C)[C@]1(OC(C)=O)CO[C@@H]1C[C@@H]2O (stereo partly specified)
inactive: locus YAL021C, strain ccr4, active compounds read low 0.974 | locus YAL026C, strain drs2, active compounds read low 0.983 | locus YAL030W, strain snc1, active compounds read low 1 | locus YBL061C, strain skt5, active compounds read low 1.02 | locus YBR009C, strain hhf1, active compounds read low 0.986 | locus YBR023C, strain chs3, active compounds read low 0.998 | locus YBR171W, strain sec66, active compounds read low 1 | locus YBR231C, strain swc5, active compounds read low 1 | locus YBR279W, strain paf1, active compounds read low 0.999 | locus YCL011C, strain gbp2, active compounds read low 1 | locus YCL016C, strain dcc1, active compounds read low 1.01 | locus YCL069W, strain vba3, active compounds read low 0.98 | locus YCR088W, strain abp1, active compounds read low 0.986 | locus YDL005C, strain med2, active compounds read low 1 | locus YDL040C, strain nat1, active compounds read low 0.999 | locus YDR001C, strain nth1, active compounds read low 0.99 | locus YDR069C, strain doa4, active compounds read low 1.02 | locus YDR137W, strain rgp1, active compounds read low 1.05 | locus YDR159W, strain sac3, active compounds read low 1.01 | locus YDR195W, strain ref2 0.946 | locus YDR297W, strain sur2, active compounds read low 0.977 | locus YDR334W, strain swr1, active compounds read low 0.969 | locus YDR335W, strain msn5, active compounds read low 0.993 | locus YDR392W, strain spt3, active compounds read low 0.985 | locus YEL003W, strain gim4, active compounds read low 0.991 | locus YEL037C, strain rad23, active compounds read low 0.983 | locus YEL061C, strain CIN8 (second series), active compounds read low 0.981 | locus YER015W, strain faa2, active compounds read low 1 | locus YER016W, strain bim1, active compounds read low 1.01 | locus YER111C, strain swi4, active compounds read low 1 | locus YER155C, strain BEM2 (second series), active compounds read low 1.01 | locus YFR010W, strain ubp6, active compounds read low 0.985 | locus YGL167C, strain pmr1, active compounds read low 1 | locus YGL173C, strain kem1, active compounds read low 0.998 | locus YGL227W, strain vid30, active compounds read low 0.992 | locus YGL240W, strain doc1, active compounds read low 1 | locus YGL253W, strain hxk2, active compounds read low 0.99 | locus YHR013C, strain ard1, active compounds read low 1 | locus YHR027C, strain rpn1, active compounds read low 1 | locus YHR030C, strain SLT2, active compounds read low 0.988 | locus YHR079C, strain IRE1, active compounds read low 0.995 | locus YHR142W, strain chs7, active compounds read low 0.984 | locus YJL092W, strain hpr5, active compounds read low 0.998 | locus YJL095W, strain BCK1 (second series), active compounds read low 0.995 | locus YJL095W, strain BCK1, active compounds read low 0.995 | locus YJL115W, strain asf1, active compounds read low 0.973 | locus YJL129C, strain trk1, active compounds read low 0.982 | locus YJL154C, strain vps35, active compounds read low 0.98 | locus YJL164C, strain tpk1, active compounds read low 1 | locus YJL166W, strain qcr8, active compounds read low 1 | locus YJR066W, strain TOR1, active compounds read low 0.94 | locus YKL160W, strain elf1, active compounds read low 1.01 | locus YKR026C, strain gcn3, active compounds read low 0.985 | locus YKR091W, strain srl3, active compounds read low 1.01 | locus YLL001W, strain dnm1, active compounds read low 1 | locus YLL026W, active compounds read low 0.999 | locus YLL041C, strain sdh2, active compounds read low 0.985 | locus YLR027C, strain aat2, active compounds read low 0.988 | locus YLR113W, strain HOG1, active compounds read low 1.01 | locus YLR221C, strain rsa3, active compounds read low 0.994 | locus YLR258W, strain gsy2, active compounds read low 0.999 | locus YLR262C, strain YPT6 (second series), active compounds read low 1 | locus YLR320W, strain mms22, active compounds read low 1.01 | locus YLR342W, strain FKS1, active compounds read low 1.01 | locus YLR357W, strain rsc2, active compounds read low 0.968 | locus YLR370C, strain arc18, active compounds read low 0.984 | locus YLR384C, strain iki3, active compounds read low 0.981 | locus YML120C, strain ndi1, active compounds read low 1.01 | locus YMR058W, strain fet3, active compounds read low 0.99 | locus YMR125W, strain sto1, active compounds read low 0.993 | locus YMR129W, active compounds read low 0.988 | locus YMR205C, strain PFK2, active compounds read low 0.989 | locus YMR231W, strain pep5, active compounds read low 1 | locus YNL071W, strain lat1, active compounds read low 0.979 | locus YNL183C, strain NPR1, active compounds read low 0.953 | locus YNL209W, strain ssb2, active compounds read low 0.987 | locus YNL248C, strain rpa49, active compounds read low 0.974 | locus YNL322C, strain KRE1 (second series), active compounds read low 1.01 | locus YNR049C, strain mso1, active compounds read low 1.01 | locus YOR001W, strain rrp6, active compounds read low 0.982 | locus YOR070C, strain gyp1, active compounds read low 0.987 | locus YOR080W, strain dia2, active compounds read low 0.993 | locus YOR083W, strain WHI5, active compounds read low 1.01 | locus YOR106W, strain vam3, active compounds read low 1.01 | locus YOR231W, strain MKK1, active compounds read low 0.973 | locus YOR265W, strain rbl2, active compounds read low 0.969 | locus YOR270C, strain vph1, active compounds read low 0.888 | locus YOR290C, strain snf2, active compounds read low 1.02 | locus YPL051W, strain arl3, active compounds read low 1.01 | locus YPL078C, strain atp4, active compounds read low 0.996 | locus YPL106C, strain sse1, active compounds read low 0.987 | locus YPL240C, strain hsp82, active compounds read low 0.995 | locus YPL256C, strain CLN2, active compounds read low 0.966

CC(=O)OC1C(=O)C2(C)C(O)CC3OCC3(OC(C)=O)C2C(OC(=O)c2ccccc2)C2(O)CC(OC(=O)C(O)C(NC(=O)c3ccccc3)c3ccccc3)C(C)=C1C2(C)C (stereo unspecified)
inactive: locus YCL061C, strain MRC1 (second series), active compounds read low 0.996 | locus YDR363W, strain ESC2, active compounds read low 0.984 | locus YER002W, strain NOP16, active compounds read low 1 | locus YMR307W, strain GAS1, active compounds read low 0.975 | locus YNL128W, strain TEP1, active compounds read low 1 | locus YNL197C, strain WHI3, active compounds read low 0.981 | locus YNL224C, strain SQS1, active compounds read low 1.03 | locus YPL241C, strain CIN2, active compounds read low 0.995
